Source: PubChem BioAssay AID504832 (National Center for Advancing Translational Sciences (NCATS), 2011)
Out of some 310,000 compounds screened, about 18,000 (5.8%) were called active. Entries that show only a call come without a potency. Another 22% or so got no clear call; they are omitted. The full list was thinned out, with actives kept by preference. Values without a mark were called inactive. Calls follow the shape of the dose curve; as a rule, active = well fitted inhibition curve with a large enough effect; inconclusive = small, poorly fitted or top-dose-only effect, or another doubt; inactive = no such curve, though single readings can be large or run the other way.

experiment: Primary qHTS for delayed death inhibitors of the malarial parasite plastid, 48 hour incubation; conditions: P. falciparum luciferase growth in erythrocytes; series mostly up to 28.7 µM
How it was run: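 Luminescence readout; reporter = integrated firefly luciferase in P. falciparum. RBC culture at 2% hematocrit, 0.1% parasitemia final, 37 C/5% CO2; decreased signal taken as growth inhibition.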
Potency is read from the fitted curve at half-maximal effect.

SMILES | Potency | activity change, negative = inhibition
c1ccc2c(c1)CCc1snnc1-2 | inactive | –
CCOc1cccc(=NC2CCCCC2)c2c(C)[nH]c(C)c12 | 2.33 µM (active) | –
O=C(Nc1ccc(C(F)(F)F)cc1)c1cccc(-n2cnnn2)c1 | 10.4 µM (active) | –
Cc1nc2ccccc2n1CC(O)c1ccccc1 (stereo not given) | inactive | –
COc1ccc(O)c(C(=O)c2cnc3onc(C(C)C)c3c2)c1 | 2.62 µM (active) | –
COc1ccc(C2Nc3ccccc3C(=O)N2Cc2ccccc2)cc1Cn1nnc2ccccc21 (stereo not given) | 3.7 µM (active) | –
O=C(O)/C=C/c1cn(-c2ccccc2)nc1-c1cccs1 | inactive | –
COc1ccc(Cl)cc1NC(=O)C(C)N1CCc2ccccc21 (stereo not given) | 6.57 µM (active) | –
C/C(=N/NC(=O)CN1CCN(S(=O)(=O)c2ccc(Br)cc2)CC1)c1ccncc1 | inactive | –
COc1cc([C@H](Cc2ccccc2)NC(C)=O)oc(=O)c1 | 9.28 µM (active) | –
CCOc1ccc(-n2c(N)c(C(=O)NCC3CCCO3)sc2=S)cc1 (stereo not given) | inactive | –
COc1ccc(C(=O)CN(C(=O)c2ccc(Cl)cc2)N2C(=O)c3ccccc3C2=O)cc1 | inactive | –
COc1ccc(Cl)cc1-n1c(C)cc(C(=O)OCC(=O)N2CC(=O)Nc3ccccc32)c1C | 5.22 µM (active) | –
COc1ccc(CNC(=O)CNC(=O)c2sc3ccccc3c2Cl)cc1OC | inactive | –
Cc1cc(C)cc(C(=O)N(CCc2ccccc2)C2=CC3CCC(C2)N3C)c1 (stereo not given) | 11.7 µM (active) | –
Cc1ccccc1OCc1nnc(SCC(=O)N2c3ccccc3Sc3ccc(Cl)cc32)o1 | 10.4 µM (active) | –
O=C(c1ccc(Cl)c(Cl)c1)N1CCCC1 | inactive | –
O=C(Nc1ccc2c(c1)OCCO2)c1ccc(Cl)c(S(=O)(=O)N2CCCCC2)c1 | 6.57 µM (active) | –
O=C(Cc1ccc(Cl)cc1)NC(=S)Nc1ccccc1O | inactive | –
COc1ccccc1OCCCC(=O)Nc1ccc2c(c1)OCCO2 | inactive | –
Cc1ccc(Cc2nnc(SCC(=O)Nc3ccccc3C)[nH]c2=O)cc1 | inactive | –
CC(C)c1nnc(NC(=O)COC(=O)/C=C/c2ccc([N+](=O)[O-])cc2)s1 | inactive | –
COc1cc(C2C3=C(CCCC3=O)OC3=C2C(=O)CCC3)ccc1OCC(=O)Nc1ccccc1 | inactive | –
Cn1c(-c2ccco2)nc2cc3ccccc3cc21 | inactive | –
CCOC(=O)C1=C(COC(=O)[C@H](C)NS(=O)(=O)c2ccccc2F)NC(=O)NC1C (stereo not given in full) | inactive | –
COc1ccc(CCN(C)C(=O)C2CCCN(Cc3ccc(OC)c(OC)c3)C2)cc1OC (stereo not given) | inactive | –
O=C(O)CCC(=O)Nc1ccc(OCC2CCCO2)cc1 (stereo not given) | inactive | –

SMILES | Potency | activity change, negative = inhibition
CC(C)S(=O)(=O)c1csc(NC(=O)Nc2ccc(Cl)cc2)c1Cl | 5.22 µM (active) | –
Cc1nn(C)c(C)c1NS(=O)(=O)c1ccc(OC(F)(F)F)cc1 | inactive | –
Cc1c(CCOC(=O)c2cc([N+](=O)[O-])ccc2Cl)sc[n+]1CCCCS(=O)(=O)[O-] | inactive | –
CC1(C)O[C@@H]2[C@H](O1)[C@@H](COS(=O)(=O)O)O[C@H]2n1ccc(=O)[nH]c1=O | inactive | –
COCCCn1c2nc3ccccc3nc2c2c(=O)n(Cc3ccc(Cl)cc3)c(C)nc21 | inactive | –
CN(CC(=O)Nc1ccccc1Cl)C(=O)c1ccccc1SCC(=O)N1CCCC1 | inactive | –
Cc1nc(CN(C)C(=O)CC2C(=O)NCCN2Cc2ccc(F)cc2)cs1 (stereo not given) | inactive | –
O=C(CSc1nnnn1-c1ccc(O)cc1)c1ccc(F)cc1 | inactive | –
CC(=O)OC(COc1ccc(F)cc1)Cn1cnc2ccccc21 (stereo not given) | inactive | –
COC(=O)CN1C(=O)[C@H]2[C@@H](/C=C/c3ccccc3)N3C(=O)CN(Cc4ccccc4)C(=O)[C@@]3(Cc3ccccc3)[C@H]2C1=O | inactive | –
CC(C)(C)c1nc(NCC2CCCO2)c2nnn(Cc3ccccc3)c2n1 (stereo not given) | inactive | –
CCC(C)N(C(=O)Cn1nc(C)c([N+](=O)[O-])c1C)C1CCS(=O)(=O)C1 (stereo not given) | inactive | –
O=C(CC1CCCCC1)Nc1c2c(nn1-c1ccc(F)cc1)CS(=O)(=O)C2 | inactive | –
CCOc1ccc2[nH]c(C(=O)N/N=C/c3cccc(OC)c3OC)cc2c1 | inactive | –
COc1ccc2cc(S(=O)(=O)Nc3ccccn3)ccc2c1 | inactive | –
O=C(NCc1ccccc1)C1C(=O)N(Cc2ccccc2)C(=O)C1C1(O)CCCC1 (stereo not given) | inactive | –
Cn1c(=O)n(C)c2cc(S(=O)(=O)Nc3ccc(F)cc3)ccc21 | inactive | –
Cc1c(CN2CCC(n3nccc3NC(=O)CCc3ccccc3)CC2)cnn1C | inactive | –
CN(C)C(=O)Oc1ccc2c(c1)O/C(=C\c1ccccc1)C2=O | inactive | –
C=CC[n+]1c(-c2ccc(C)cc2)csc1NNC(=O)Nc1ccccc1 | 11.7 µM (active) | –
COc1ccccc1N1CCN(S(=O)(=O)c2ccc(Cl)cc2)CC1 | – | 1.21% [at 0.00184 µM]
O=C(Cn1c(-c2ccc(Cl)cc2)noc1=O)N1CCN(c2ccccc2F)CC1 | 11.7 µM (active) | –
Cc1cc(NC(=O)CCS(=O)(=O)c2ccc(F)cc2)no1 | inactive | –
CC(C)(C)NC(=O)C(=O)NN=C1CCCCCCC1 | inactive | –
O=C(CCS(=O)(=O)c1ccccc1)NC1CCCC1 | inactive | –
CC(C)C(c1nnnn1Cc1ccccc1)N1CCC(C(N)=O)CC1 (stereo not given) | inactive | –
Cc1ccc(N(CC(=O)Nc2cccc(N(C)S(C)(=O)=O)c2)S(C)(=O)=O)cc1 | inactive | –

SMILES | Potency | activity change, negative = inhibition
CCn1cc(C(=O)NCCCN2CCCCCC2)c(=O)c2cc(S(=O)(=O)N3CCc4ccccc4C3)ccc21 | 5.22 µM (active) | –
O=C(COc1ccccc1)Nc1cc2c3c(c1)CC(=O)N3CCC2 | inactive | –
CCCCc1nc2cc(C(=O)NCCc3cnn(C)c3)ccc2o1 | inactive | –
O=[N+]([O-])c1ccc(N2CCN(c3ccc(F)cc3)CC2)cn1 | inactive | –
CC(C)(C)c1cc(NC(=O)NN2CCOCC2)nn1-c1c(Cl)cc(Cl)cc1Cl | 10.4 µM (active) | –
O=C1[C@H]2[C@@H](c3ccc(Cl)cc3)N3C(=O)N(c4cccc(F)c4)C(=O)[C@@]3(Cc3ccccc3)[C@H]2C(=O)N1C1CCCCC1 | 9.28 µM (active) | –
CCc1noc(C)c1C(=O)Oc1ccc(N(C)S(=O)(=O)c2ccc(C)c(C)c2)cc1 | inactive | –
CCN(CC(=O)Nc1ccc(NC(C)=O)cc1)C(=O)CSC(=S)N1CCCC1 | inactive | –
CCn1c(SCc2ccccc2)nc2c(c1=O)SCC2 | inactive | –
O=C(Cc1ccccc1)Nc1ccc(C(=O)Nc2ccccc2C(=O)O)cc1 | inactive | –
O=C(NC1CCCCC1)c1ccc2c(=O)n(CC3CCCO3)c(=O)[nH]c2c1 (stereo not given) | inactive | –
Cc1cc(C)nc(N/N=C/c2c(CO)cnc(C)c2O)n1 | 10.4 µM (active) | –
COc1ccc(N(CCC(=O)NCCc2ccccc2)S(=O)(=O)c2ccc(C)cc2C)cc1 | inactive | –
CN1C2C=C(N(C(=O)c3ccc(Cl)cc3)c3ccccc3)CC1CC2 (stereo not given) | inactive | –
CCNC(=O)c1cccc(NC(=O)C2CC(=O)N(CCc3ccccc3)C2)c1 (stereo not given) | inactive | –
CCn1cc(CN2CCC(C(=O)Nc3cccc(-c4cccc(Cl)c4)c3)CC2)cn1 | inactive | –
CCOc1ccc(CN(Cc2ccco2)C(c2cccs2)c2nnnn2C(C)(C)C)cc1 (stereo not given) | 3.29 µM (active) | –
O=C(Nc1ccccc1Cl)Nc1cccc2cccnc12 | inactive | –
Nc1ccccc1Sc1ccc(C(F)(F)F)cc1[N+](=O)[O-] | inactive | –
C/C(=N\NC(N)=S)c1cccnc1 | inactive | –
CCOCc1nnc(NC(=O)CCS(=O)(=O)Cc2ccccc2)s1 | inactive | –
CC(=O)Nc1ccc(/C=N/NC(=O)c2cccs2)cc1 | inactive | –
Clc1ccc(Nc2ncnc3c2nnn3Cc2ccccc2)cc1 | inactive | –
COc1ccc(S(=O)(=O)NCCOc2ccccc2)cc1F | inactive | –
CCN1/C(=C/c2ccc3ccc(C)cc3[n+]2CC)Sc2ccccc21 | 1.17 µM (active) | –
CCc1ccc(/C=N/NC(=O)c2nnn(-c3nonc3N)c2CN2CCc3ccccc32)cc1 | inactive | –
COc1ccc(CC(=O)Nc2nc(-c3ccc(F)c(F)c3)cs2)cc1OC | inactive | –

SMILES | Potency | activity change, negative = inhibition
CC1CCc2sc3nc(N4CCN(CCO)CC4)n4ncnc4c3c2C1 (stereo not given) | inactive | –
C[C@H](NC(=O)C1CC(=O)N(c2ccc3c(c2)OCO3)C1)C(=O)NCc1ccco1 (stereo not given in full) | inactive | –
Cc1cc(NC(=O)CCC(=O)N(CC(=O)NCC2CCCO2)c2ccccc2)no1 (stereo not given) | inactive | –
COc1ccccc1N(CC(=O)Nc1ccccc1C(=O)N1CCCC1)S(C)(=O)=O | inactive | –
CCCCNC(=O)Cn1nc(C)c(S(=O)(=O)N2CCOCC2)c1C | inactive | –
COc1ccc(NC(=O)CCNC(=O)Cn2ccc3ccccc3c2=O)c(OC)c1 | inactive | –
COc1ccccc1N(C(=O)Cn1nnc2ccccc21)C(C(=O)NCc1ccco1)c1ccc(C)o1 (stereo not given) | 13.1 µM (active) | –
CCCC1=Nc2cc(C(=O)NCc3ccco3)ccc2Sc2ccccc21 | 4.65 µM (active) | –
O=C1C=C(c2cccc(Cl)c2O)C[C@@H](c2ccc(F)cc2)C1 | 2.08 µM (active) | –
CCc1ccc(NC(=O)N2CCc3ccccc3C2)cc1 | inactive | –
COc1ccc(C)cc1N(C)C(=O)c1coc(=O)c2ccccc12 | inactive | –
O=C(N[C@@H](Cc1c[nH]c2ccccc12)C(=O)O)OCC1c2ccccc2-c2ccccc21 | inactive | –
O=C(O)CN1CCN(C(c2ccccc2)c2ccccc2)CC1 | inactive | –
Cc1cc(S(=O)(=O)NCc2ccccn2)c(Cl)cc1Cl | inactive | –
O=C(NC1CCCC1)C(c1ccc(Cl)cc1)N(C(=O)c1csnn1)C1CC1 (stereo not given) | inactive | –
Cn1cnnc1SCc1nnc(-c2ccccc2Br)o1 | inactive | –
CCCCn1c(N)c(N(CC(C)C)C(=O)c2cnc(C)cn2)c(=O)[nH]c1=O | inactive | –
COc1ccc(N2CCN(C(=O)CNC(=O)c3ccc(Br)o3)CC2)cc1 | inactive | –
Cc1ccc(C)c(C(=O)N2CCC(n3nccc3NC(=O)C3CC3)CC2)c1 | inactive | –
COc1ccc(C/C(C)=N/NC(=O)c2ccncc2)cc1 | inactive | –
CCOc1ccc(OCC(=O)Nc2c3c(nn2C(C)(C)C)CS(=O)(=O)C3)cc1 | inactive | –
CCOC(=O)N1CCN(C(=O)C(C)NC(=O)c2ccco2)CC1 (stereo not given) | inactive | –
COC(=O)c1ccc(C(=O)NC2CC(C)(C)Cc3c2cnn3-c2ccc(F)cc2)nc1 (stereo not given) | inactive | –
CCc1ccc(OCC(=O)N(Cc2ccccc2)C2CCS(=O)(=O)C2)cc1 (stereo not given) | inactive | –
